Experimental findings from publication PMC11006913 are described below.

What all share (experiment): PBM; 200 nM protein, PBS
Common to all, as to conditions: dsDNA, one strand shown

Assay [1] addresses T1, SIX6 (Homo sapiens, UniProt O95475 114-200, L167I).
T1 sequence: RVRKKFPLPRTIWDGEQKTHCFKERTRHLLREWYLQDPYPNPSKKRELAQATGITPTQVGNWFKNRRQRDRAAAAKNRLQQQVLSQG

Assay [2] addresses T2, SIX6 (Homo sapiens, UniProt O95475 114-200, L143V).
T2 sequence: T1 sequence with L30V, I54L

Assay [3] deals with T3, SIX6 (Homo sapiens, UniProt O95475 114-200, H141N).
T3 sequence: T1 sequence with H28N, I54L

Assay [4] has as its target T4, SIX6 (Homo sapiens, UniProt O95475 114-200, T165P).
T4 sequence: T1 sequence with T52P, I54L

Assay [5] has as its target T5, SIX6 (Homo sapiens, UniProt O95475 114-200, L167M).
T5 sequence: T1 sequence with I54M

In assay [6] the target is T6, SIX6 (Homo sapiens, UniProt O95475 114-200, L143M).
T6 sequence: T1 sequence with L30M, I54L

The target of assay [7] is T7, SIX6 (Homo sapiens, UniProt O95475 114-200, L143I).
T7 sequence: T1 sequence with L30I, I54L

In assay [8] the target is T8, SIX6 (Homo sapiens, UniProt O95475 114-200, T165G).
T8 sequence: T1 sequence with T52G, I54L

Assay [9] deals with T9, SIX6 (Homo sapiens, UniProt O95475 114-200, T139Q).
T9 sequence: T1 sequence with T26Q, I54L

Assay [10] concerns the target T10, SIX6 (Homo sapiens, UniProt O95475 114-200, T165A).
T10 sequence: T1 sequence with T52A, I54L

Assay [11] concerns the target T11, SIX6 (Homo sapiens, UniProt O95475 114-200, L167V).
T11 sequence: T1 sequence with I54V

Assay [12] has as its target T12, SIX6 (Homo sapiens, UniProt O95475 114-200).
T12 sequence: T1 sequence with I54L

The target of assay [13] is T13, SIX6 (Homo sapiens, UniProt O95475 114-200, T165I).
T13 sequence: T1 sequence with T52I, I54L

In assay [14] the target is CRX (Homo sapiens, UniProt O43186 26-111, E42D).
Sequence of CRX (Homo sapiens, UniProt O43186 26-111, E42D) (O43186 26-111 E42D): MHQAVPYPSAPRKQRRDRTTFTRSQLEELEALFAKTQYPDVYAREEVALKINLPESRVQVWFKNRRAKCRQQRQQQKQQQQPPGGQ
The target of the next assay is SHOX (Homo sapiens, UniProt O15266 103-189, R173C).
Sequence of SHOX (O15266 103-189 R173C): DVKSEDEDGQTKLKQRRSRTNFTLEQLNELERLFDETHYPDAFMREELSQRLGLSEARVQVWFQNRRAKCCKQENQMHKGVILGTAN
The target in assay [15] is CRX (Homo sapiens, UniProt O43186 26-111, R41L).
Sequence of CRX (Homo sapiens, UniProt O43186 26-111, R41L) (O43186 26-111 R41L): as the sequence (O43186 26-111 E42D) above, with R16L, D17E counted along it
Assay [16] concerns the target HESX1 (Homo sapiens, UniProt Q9UBX0 95-180, R165K).
The target of assay [17] is HESX1 (Homo sapiens, UniProt Q9UBX0 95-180).
Sequence of HESX1 (Homo sapiens, UniProt Q9UBX0 95-180) (Q9UBX0 95-180): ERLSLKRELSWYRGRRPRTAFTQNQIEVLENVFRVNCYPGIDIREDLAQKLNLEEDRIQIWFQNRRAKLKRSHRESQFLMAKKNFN
Assay [18] deals with HESX1 (Homo sapiens, UniProt Q9UBX0 95-180, F115L).
Sequence of HESX1 (Homo sapiens, UniProt Q9UBX0 95-180, F115L) (Q9UBX0 95-180 F115L): as the sequence (Q9UBX0 95-180) above, with F21L counted along it
The next assay deals with HOXD13 (Homo sapiens, UniProt P35453 263-343, T313R).
Sequence of HOXD13 (P35453 263-343 T313R): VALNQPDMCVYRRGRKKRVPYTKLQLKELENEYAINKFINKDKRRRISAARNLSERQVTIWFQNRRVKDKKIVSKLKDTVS

Where a chain is given by its changes, count along the chain named.

Sequence of HESX1 (Homo sapiens, UniProt Q9UBX0 95-180, R165K) (Q9UBX0 95-180 R165K): as the sequence (Q9UBX0 95-180) above, with R71K counted along it

As to CCCGGCGG, the binding signal with SIX6 [1] is 9.11 upbm affinity estimate (log intensity, higher = more binding, comparable within an allelic series); in the assay with SIX6 [2] it was 8.98 upbm affinity estimate (log intensity, higher = more binding, comparable within an allelic series); with SIX6 [3] it was 9.13 upbm affinity estimate (log intensity, higher = more binding, comparable within an allelic series); with SIX6 [4], 8.96 upbm affinity estimate (log intensity, higher = more binding, comparable within an allelic series); with SIX6 [5], 9 upbm affinity estimate (log intensity, higher = more binding, comparable within an allelic series); with SIX6 [6], 9.17 upbm affinity estimate (log intensity, higher = more binding, comparable within an allelic series). The binding signal was 9 upbm affinity estimate (log intensity, higher = more binding, comparable within an allelic series) with SIX6 [7]; 9.14 upbm affinity estimate (log intensity, higher = more binding, comparable within an allelic series) in the assay with SIX6 [8]; 9.18 upbm affinity estimate (log intensity, higher = more binding, comparable within an allelic series) in the assay with SIX6 [9]; 9.22 upbm affinity estimate (log intensity, higher = more binding, comparable within an allelic series) in the assay with SIX6 [10]; 9.07 upbm affinity estimate (log intensity, higher = more binding, comparable within an allelic series) with SIX6 [11]; 9.12 upbm affinity estimate (log intensity, higher = more binding, comparable within an allelic series) with SIX6 [12]. Also, in the assay with SIX6 [13], the binding signal was 9.08 upbm affinity estimate (log intensity, higher = more binding, comparable within an allelic series).
Turning to CGGTCCAA, the binding signal was 8.43 upbm affinity estimate (log intensity, higher = more binding, comparable within an allelic series) with CRX [14]; 7.18 upbm affinity estimate (log intensity, higher = more binding, comparable within an allelic series) with SHOX; 8.25 upbm affinity estimate (log intensity, higher = more binding, comparable within an allelic series) with CRX [15].
Consider ACGCGCAG, for which the binding signal with SHOX is 7.17 upbm affinity estimate (log intensity, higher = more binding, comparable within an allelic series).
Take CGGACCCG: the binding signal with CRX [14] was 8.29 upbm affinity estimate (log intensity, higher = more binding, comparable within an allelic series); in the assay with CRX [15], 8.36 upbm affinity estimate (log intensity, higher = more binding, comparable within an allelic series).
As to ATTACGTA, the binding signal with CRX [14] is 10.4 upbm affinity estimate (log intensity, higher = more binding, comparable within an allelic series); with CRX [15] it was 10.2 upbm affinity estimate (log intensity, higher = more binding, comparable within an allelic series).
AATTAGCT: the binding signal with HESX1 [16] was 11.6 upbm affinity estimate (log intensity, higher = more binding, comparable within an allelic series); with HESX1 [17], 11.6 upbm affinity estimate (log intensity, higher = more binding, comparable within an allelic series); with SHOX, 9.43 upbm affinity estimate (log intensity, higher = more binding, comparable within an allelic series); in the assay with HESX1 [18], 7.79 upbm affinity estimate (log intensity, higher = more binding, comparable within an allelic series).
Consider CCAGCGCG, for which the binding signal was 6.43 upbm affinity estimate (log intensity, higher = more binding, comparable within an allelic series) in the assay with HESX1 [16]; 6.41 upbm affinity estimate (log intensity, higher = more binding, comparable within an allelic series) with HESX1 [17]; 6.43 upbm affinity estimate (log intensity, higher = more binding, comparable within an allelic series) in the assay with HESX1 [18].
Consider CACTTAGA, for which the binding signal was 7.73 upbm affinity estimate (log intensity, higher = more binding, comparable within an allelic series) in the assay with HESX1 [16]; 7.94 upbm affinity estimate (log intensity, higher = more binding, comparable within an allelic series) in the assay with HESX1 [17]; 6.78 upbm affinity estimate (log intensity, higher = more binding, comparable within an allelic series) with HESX1 [18].
Regarding CTAATTGC, the binding signal with HESX1 [16] was 12.3 upbm affinity estimate (log intensity, higher = more binding, comparable within an allelic series); in the assay with HESX1 [17], 12.5 upbm affinity estimate (log intensity, higher = more binding, comparable within an allelic series); with SHOX it was 9.34 upbm affinity estimate (log intensity, higher = more binding, comparable within an allelic series); with HESX1 [18], 7.52 upbm affinity estimate (log intensity, higher = more binding, comparable within an allelic series).
Regarding CCGCGTCG, the binding signal with HESX1 [16] is 6.63 upbm affinity estimate (log intensity, higher = more binding, comparable within an allelic series); in the assay with HESX1 [17], 6.33 upbm affinity estimate (log intensity, higher = more binding, comparable within an allelic series); in the assay with HESX1 [18], 6.48 upbm affinity estimate (log intensity, higher = more binding, comparable within an allelic series).
In the case of ACCCGGGC, the binding signal with SHOX is 7.15 upbm affinity estimate (log intensity, higher = more binding, comparable within an allelic series).
CTTCCGTC: the binding signal was 6.54 upbm affinity estimate (log intensity, higher = more binding, comparable within an allelic series) with HESX1 [16]; 6.45 upbm affinity estimate (log intensity, higher = more binding, comparable within an allelic series) with HESX1 [17]; 6.61 upbm affinity estimate (log intensity, higher = more binding, comparable within an allelic series) with HESX1 [18].
For the sequence CGAACGCC, the binding signal in the assay with CRX [14] was 8.15 upbm affinity estimate (log intensity, higher = more binding, comparable within an allelic series); with CRX [15], 8.11 upbm affinity estimate (log intensity, higher = more binding, comparable within an allelic series).
In the case of CCGGCGCG, the binding signal in the assay with CRX [14] was 8.4 upbm affinity estimate (log intensity, higher = more binding, comparable within an allelic series); with CRX [15], 8.36 upbm affinity estimate (log intensity, higher = more binding, comparable within an allelic series).
Consider ACCAGCTG, for which the binding signal with SHOX is 7.03 upbm affinity estimate (log intensity, higher = more binding, comparable within an allelic series).
Take CCGACCTC: the binding signal with HOXD13 is 9.52 upbm affinity estimate (log intensity, higher = more binding, comparable within an allelic series).
On to CCGGTGGC, for which the binding signal in the assay with HOXD13 was 9.44 upbm affinity estimate (log intensity, higher = more binding, comparable within an allelic series).
Consider CCAGCCAG, for which the binding signal with HOXD13 is 9.41 upbm affinity estimate (log intensity, higher = more binding, comparable within an allelic series).
CGGCGCCG: the binding signal with SIX6 [1] was 8.88 upbm affinity estimate (log intensity, higher = more binding, comparable within an allelic series); with SIX6 [2], 8.75 upbm affinity estimate (log intensity, higher = more binding, comparable within an allelic series); with SIX6 [3], 8.89 upbm affinity estimate (log intensity, higher = more binding, comparable within an allelic series); with SIX6 [4] it was 9.09 upbm affinity estimate (log intensity, higher = more binding, comparable within an allelic series); with SIX6 [5] it was 8.86 upbm affinity estimate (log intensity, higher = more binding, comparable within an allelic series); with SIX6 [6], 8.74 upbm affinity estimate (log intensity, higher = more binding, comparable within an allelic series). The binding signal was 8.87 upbm affinity estimate (log intensity, higher = more binding, comparable within an allelic series) with SIX6 [7]; 8.96 upbm affinity estimate (log intensity, higher = more binding, comparable within an allelic series) with SIX6 [8]; 8.91 upbm affinity estimate (log intensity, higher = more binding, comparable within an allelic series) in the assay with SIX6 [9]; 8.83 upbm affinity estimate (log intensity, higher = more binding, comparable within an allelic series) with SIX6 [10]; 8.85 upbm affinity estimate (log intensity, higher = more binding, comparable within an allelic series) with SIX6 [11]; 8.9 upbm affinity estimate (log intensity, higher = more binding, comparable within an allelic series) with SIX6 [12]. For the same sequence, the binding signal with SIX6 [13] is 8.84 upbm affinity estimate (log intensity, higher = more binding, comparable within an allelic series).
